In PubChem BioAssay (NCATS):
Inconclusive results are not listed. Entries that show only a call come without a potency. A number with no mark means an inactive call. The source made the active and inactive calls. Calls come from the whole dose curve; as a rule, active = well fitted curve in the direction sought with a large enough effect; inconclusive = small, poorly fitted or top-dose-only effect, or another doubt; inactive = no such curve, though single readings can be large; an effect the other way counts as inactive or inconclusive.

biological target: Cytochrome P450 3A7 (Homo sapiens) (UniProt P24462); experiment: Cytochrome P450 family 3 subfamily A member 7 (CYP3A7) small molecule antagonists: luciferase biochemical qHTS assay (AID 1963596); details: P450-Glo CYP3A7 enzyme luminescence, 1 h; series mostly up to 57.4 µM
In short: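 Luminescence read-out (relative luminescence units) after 20 min with detection reagent, which stops the reaction. Enzyme, proluciferin substrate and compound preincubated 10 min, RT; NADPH regeneration system then started 1 h reaction. Ketoconazole as positive control.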
Note: nearly all actives have a fitted effect of over 40% in size.

Cytochrome P450 3A7 (Homo sapiens), sequence (P24462 whole entry, looked up): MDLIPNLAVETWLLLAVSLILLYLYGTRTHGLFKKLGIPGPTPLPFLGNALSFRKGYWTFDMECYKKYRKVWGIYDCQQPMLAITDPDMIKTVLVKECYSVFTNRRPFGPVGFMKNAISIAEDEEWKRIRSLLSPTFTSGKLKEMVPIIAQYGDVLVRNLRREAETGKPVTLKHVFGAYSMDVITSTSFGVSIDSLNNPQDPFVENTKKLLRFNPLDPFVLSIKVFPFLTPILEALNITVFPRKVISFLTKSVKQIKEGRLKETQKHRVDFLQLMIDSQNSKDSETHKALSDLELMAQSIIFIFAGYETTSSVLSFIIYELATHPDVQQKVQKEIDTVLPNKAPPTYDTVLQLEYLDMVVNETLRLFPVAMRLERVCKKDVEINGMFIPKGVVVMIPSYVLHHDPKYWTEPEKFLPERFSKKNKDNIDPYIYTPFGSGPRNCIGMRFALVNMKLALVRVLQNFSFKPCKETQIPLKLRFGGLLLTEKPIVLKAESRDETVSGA

| Structure (SMILES) | Potency | activity change, negative = inhibition |
| --- | --- | --- |
| NC(=O)NC1NC(=O)NC1=O (stereo not given) | inactive |  |
| O=c1[nH]c(=O)c2ccccc2o1 | inactive |  |
| NS(=O)(=O)c1ccc(NC(=O)CCC(=O)O)cc1 | inactive |  |
| CN1Cc2cc(C(=O)N3CCC(C4CCNCC4)CC3)ccc2N[C@@H](CC(=O)O)C1=O | inactive |  |
| OC[C@H]1O[C@@H](n2cnc3c2NC=NC[C@H]3O)C[C@@H]1O | inactive |  |
| O=C(Oc1ccccc1)c1ccccc1O | inactive |  |
| CCCCCCCCCCOc1cc2c(=O)c(C(=O)OCC)c[nH]c2cc1OCC |  | 9.06% [at 4.83 µM] |
| CCNC(=O)/C=C/c1cccc(Br)c1 | inactive |  |
| CC[C@@]1(c2ccccc2)NC(=O)N(C)C1=O | inactive |  |
| FC(F)(F)C(Cl)Br (stereo not given) | inactive |  |
| C[C@H]1[C@H](NC(=O)/C(=N/OC(C)(C)C(=O)O)c2csc(N)n2)C(=O)N1S(=O)(=O)O (stereo in doubt) | inactive |  |
| O=C(O)c1ccc(S(=O)(=O)N(Cl)Cl)cc1 | inactive |  |
| O=C(O)CCCCCCCC(=O)O | inactive |  |
| CC1CCN(CCCC(=O)c2ccc(F)cc2)CC1 | inactive |  |
| CC(=O)Nc1ccccc1 | inactive |  |
| CCOc1ccc(NC(C)=O)cc1 | inactive |  |
| CCn1ccc(NS(=O)(=O)c2ccc(N)cc2)nc1=O | inactive |  |
| O=C(Nc1ccc(Cl)cc1)Nc1ccc(Cl)c(Cl)c1 | inactive |  |
| CCCN(CCC)S(=O)(=O)c1ccc(C(=O)O)cc1 | inactive |  |
| CC(=O)Nc1ncc([N+](=O)[O-])s1 | inactive |  |

| Structure (SMILES) | Potency | activity change, negative = inhibition |
| --- | --- | --- |
| CC(C)CCCC(C)N (stereo not given) | inactive |  |
| CC[C@H]1OC(=O)[C@H](C)[C@@H](O[C@H]2C[C@@](C)(OC)[C@@H](O)[C@H](C)O2)[C@H](C)[C@@H](O[C@@H]2O[C@H](C)C[C@H](N(C)C)[C@H]2O)[C@](C)(O)C[C@@H](C)CN(C)[C@H](C)[C@@H](O)[C@]1(C)O | inactive |  |
| NC(N)=NS(=O)(=O)c1ccc(N)cc1 | inactive |  |
| CC(C)=CCC/C(C)=C/CC/C(C)=C/CCC(=O)OC/C=C(\C)CCC=C(C)C | inactive |  |
| Cn1c(=O)c2[nH]cnc2n(C)c1=O | inactive |  |
| Cc1sccc1Br | inactive |  |
| CCC(=O)Nc1ccc(O)cc1 | inactive |  |
| C/C=C/C(=O)N(CC)c1ccccc1C | inactive |  |
| Nc1nc(=O)n([C@@H]2O[C@H](CO)[C@@H](O)[C@@H]2F)cc1I | inactive |  |
| CN(C)C(=O)c1cc2cnc(Nc3ccc(N4CCNCC4)cn3)nc2n1C1CCCC1 | inactive |  |
| CCn1cc(C(=O)O)c(=O)c2cnc(N3CCCC3)nc21 |  | 25.3% [at 11.5 µM] |
| Cc1cccc(C)c1NC(=O)c1ccccc1C(=O)O | inactive |  |
| O=C(NCN1CCOCC1)c1cnccn1 | inactive |  |
| CN1[C@@H]2CC[C@H]1CC(OC(=O)c1c[nH]c3ccccc13)C2 (stereo not given in full) | inactive |  |
| CNc1c2c(nn1C)CCCC2 | inactive |  |
| O=C1NCC2(CCN(CCc3ccccc3)CC2)O1 | inactive |  |
| [O-][n+]1cccc(/C(Cl)=N/OC[C@@H](O)CN2CCCCC2)c1 | inactive |  |
| O=C(O)C(=O)Nc1cccc(-c2nn[nH]n2)c1 | inactive |  |
| OC1(c2ccc(Cl)cc2)CCNCC1 | inactive |  |
| Cc1cccc(-c2nn3c(c2-c2ccnc4ccc(C(N)=O)cc24)CCC3)n1 | inactive |  |

system: not listed separately; experiment: Viability qHTS for spleen associated tyrosine kinase inhibitor (SYKi) naive MV4-11 cells (AID 1963823); details: MV4-11 AML viability, CellTiter-Glo luminescence, 72 h; series mostly up to 45 µM; note: potency is the fitted concentration of half-maximal effect
In short: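 Seeding of 500 SYKi-naive MV4-11 cells per well onto pre-dispensed compounds preceded a 72 hr incubation at 37 C. Luminescent CellTiter-Glo signal, read after 10 min at room temperature, reflected viable cells.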

| Structure (SMILES) | Potency | viability (% of control) |
| --- | --- | --- |
| NC(=O)NC1NC(=O)NC1=O (stereo not given) | inactive |  |
| O=c1[nH]c(=O)c2ccccc2o1 | inactive |  |
| NS(=O)(=O)c1ccc(NC(=O)CCC(=O)O)cc1 | inactive |  |
| CN1Cc2cc(C(=O)N3CCC(C4CCNCC4)CC3)ccc2N[C@@H](CC(=O)O)C1=O | inactive |  |
| OC[C@H]1O[C@@H](n2cnc3c2NC=NC[C@H]3O)C[C@@H]1O | inactive |  |
| O=C(Oc1ccccc1)c1ccccc1O | inactive |  |
| CCCCCCCCCCOc1cc2c(=O)c(C(=O)OCC)c[nH]c2cc1OCC |  | 102% [at 4.97 µM] |
| CCNC(=O)/C=C/c1cccc(Br)c1 | inactive |  |
| CC[C@@]1(c2ccccc2)NC(=O)N(C)C1=O | inactive |  |
| FC(F)(F)C(Cl)Br (stereo not given) | inactive |  |
| C[C@H]1[C@H](NC(=O)/C(=N/OC(C)(C)C(=O)O)c2csc(N)n2)C(=O)N1S(=O)(=O)O (stereo in doubt) | inactive |  |
| O=C(O)c1ccc(S(=O)(=O)N(Cl)Cl)cc1 | inactive |  |
| O=C(O)CCCCCCCC(=O)O | inactive |  |
| CC1CCN(CCCC(=O)c2ccc(F)cc2)CC1 | inactive |  |
| CC(=O)Nc1ccccc1 | inactive |  |
| CCOc1ccc(NC(C)=O)cc1 | inactive |  |
| CCn1ccc(NS(=O)(=O)c2ccc(N)cc2)nc1=O | inactive |  |
| O=C(Nc1ccc(Cl)cc1)Nc1ccc(Cl)c(Cl)c1 | 9.44 µM (active) |  |
| CCCN(CCC)S(=O)(=O)c1ccc(C(=O)O)cc1 | inactive |  |
| CC(=O)Nc1ncc([N+](=O)[O-])s1 | inactive |  |

| Structure (SMILES) | Potency | viability (% of control) |
| --- | --- | --- |
| CC(C)CCCC(C)N (stereo not given) | inactive |  |
| CC[C@H]1OC(=O)[C@H](C)[C@@H](O[C@H]2C[C@@](C)(OC)[C@@H](O)[C@H](C)O2)[C@H](C)[C@@H](O[C@@H]2O[C@H](C)C[C@H](N(C)C)[C@H]2O)[C@](C)(O)C[C@@H](C)CN(C)[C@H](C)[C@@H](O)[C@]1(C)O | inactive |  |
| NC(N)=NS(=O)(=O)c1ccc(N)cc1 | inactive |  |
| CC(C)=CCC/C(C)=C/CC/C(C)=C/CCC(=O)OC/C=C(\C)CCC=C(C)C | inactive |  |
| Cn1c(=O)c2[nH]cnc2n(C)c1=O | inactive |  |
| Cc1sccc1Br | inactive |  |
| CCC(=O)Nc1ccc(O)cc1 | inactive |  |
| C/C=C/C(=O)N(CC)c1ccccc1C | inactive |  |
| Nc1nc(=O)n([C@@H]2O[C@H](CO)[C@@H](O)[C@@H]2F)cc1I | inactive |  |
| CN(C)C(=O)c1cc2cnc(Nc3ccc(N4CCNCC4)cn3)nc2n1C1CCCC1 | 2.31 µM (active) |  |
| CCn1cc(C(=O)O)c(=O)c2cnc(N3CCCC3)nc21 |  | 74.1% [at 9.25 µM] |
| Cc1cccc(C)c1NC(=O)c1ccccc1C(=O)O | inactive |  |
| O=C(NCN1CCOCC1)c1cnccn1 | inactive |  |
| CN1[C@@H]2CC[C@H]1CC(OC(=O)c1c[nH]c3ccccc13)C2 (stereo not given in full) | inactive |  |
| CNc1c2c(nn1C)CCCC2 | inactive |  |
| O=C1NCC2(CCN(CCc3ccccc3)CC2)O1 | inactive |  |
| [O-][n+]1cccc(/C(Cl)=N/OC[C@@H](O)CN2CCCCC2)c1 | inactive |  |
| O=C(O)C(=O)Nc1cccc(-c2nn[nH]n2)c1 | inactive |  |
| OC1(c2ccc(Cl)cc2)CCNCC1 | inactive |  |
| Cc1cccc(-c2nn3c(c2-c2ccnc4ccc(C(N)=O)cc24)CCC3)n1 | inactive |  |
